Results: PubChem BioAssay AID504652 (National Center for Advancing Translational Sciences (NCATS), 2011)
“And” between values parts separate entries of the source, which are not always exact repeats. Identical values can stand only once. The whole screen tested about 360,000 compounds, of which about 11,000 (3.1%) were called active. Rule as the data show it: active = activity change below about -30%; inactive = the rest. What follows is part of a selection rich in actives, with near analogues and random picks from the rest. The source holds several records for some structures; these can differ, active in one and inactive in another.

biological target: D(1A) dopamine receptor (Homo sapiens) (UniProt P21728); experiment: Antagonist of Human D 1 Dopamine Receptor: qHTS; conditions: HEK293 TREx D1 cells, calcium flux, dopamine EC80; at 10 µM; stronger effect = lower value
Outline: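 Tetracycline-induced HEK293 Trex D1 cells, force-coupled to calcium, dye-loaded; compounds added and read 180 s, then EC80 dopamine added and calcium flux tracked kinetically another 180 s.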
% is scaled to controls: 0 for no effect and ±100 for the full control effect.

Sequence of D(1A) dopamine receptor (Homo sapiens) (P21728 whole entry, looked up): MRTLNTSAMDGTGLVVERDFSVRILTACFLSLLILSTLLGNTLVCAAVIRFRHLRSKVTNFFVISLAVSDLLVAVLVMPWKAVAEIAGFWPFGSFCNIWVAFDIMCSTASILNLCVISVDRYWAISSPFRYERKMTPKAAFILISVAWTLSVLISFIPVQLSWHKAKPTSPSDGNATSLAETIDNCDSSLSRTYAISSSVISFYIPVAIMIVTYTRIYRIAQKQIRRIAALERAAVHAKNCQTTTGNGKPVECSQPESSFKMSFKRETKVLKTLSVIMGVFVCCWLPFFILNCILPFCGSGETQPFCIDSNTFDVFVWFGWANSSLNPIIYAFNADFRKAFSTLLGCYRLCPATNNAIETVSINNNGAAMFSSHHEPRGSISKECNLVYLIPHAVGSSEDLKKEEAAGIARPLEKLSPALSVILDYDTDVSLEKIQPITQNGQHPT

Row | Structure (SMILES) | activity change, negative = inhibition
1 | Cc1ccc2nc(COc3cccc(NC(=O)c4ccccc4Cl)c3)cc(=O)n2c1 | -6.97% (inactive)
2 | Cc1ccc2nc(NC(=O)C3CCN(S(=O)(=O)c4ccc5c(c4)oc(=O)n5C)CC3)sc2c1 | -9.2% (inactive)
3 | O=c1c2ccccc2n(Cc2cccc(Cl)c2)c(=O)n1Cc1ccccc1 | -3.55% (inactive)
4 | O=C(c1cc(-c2ccc(F)cc2)on1)N1CCN(c2ccc(F)cc2)CC1 | 6.41% (inactive) and -30% (active)
5 | Cc1ccc(-c2nc(CS(=O)(=O)CC(=O)NCc3ccccc3Cl)c(C)o2)cc1 | 3.92% (inactive)
6 | CC1CCN(S(=O)(=O)c2ccc3c(ccn3CCC(=O)NCc3ccc(N(C)C)cc3)c2)CC1 | -72.7% (active)
7 | Cc1ccc(/C=C(\C#N)C(=O)Nc2cc(C)ccc2C)cc1 | 2.52% (inactive)
8 | Cc1ccc(C)c(S(=O)(=O)N2CCN(C(=O)Nc3ccccc3)CC2)c1 | -15% (inactive)
9 | COc1ccc(OC)c(NC(=O)CN2CCCN(Cc3cc(C)ccc3C)S2(=O)=O)c1 | 2.17% (inactive)
10 | CCCCNc1ccc(-c2nc(-c3ccncc3)no2)cc1[N+](=O)[O-] | 10.8% (inactive)
11 | COc1ccccc1CNC(=O)CS(=O)(=O)c1cccc2nsnc12 | 13.8% (inactive)
12 | Cc1cc(C=O)c(C)n1-c1ccc(NC2CCCCC2)c([N+](=O)[O-])c1 | -2.05% (inactive)
13 | CN(CC(=O)NCCc1ccccn1)S(=O)(=O)c1ccc(Cl)cc1 | -32.4% (active)
14 | CCCN1CCc2nc(N3CCN(C)CC3)ncc2C1 | -15.6% (inactive)
15 | CCn1c(CSc2ncccn2)nnc1SCC(=O)N1c2ccccc2CC1C (stereo not drawn) | -3.34% (inactive)
16 | Cc1ccccc1C(=O)Nc1cc(C)c(O)c(-c2nc3ccccc3o2)c1 | 5.18% (inactive)
17 | COc1ccc(-c2nc(Cn3c(=O)cc(C)c4c(C)nn(-c5ccccc5)c43)c(C)o2)cc1OC | 0.18% (inactive)
18 | CCCc1nn2c(=O)cc(COC(=O)c3ccc(NC(=O)C(C)Oc4ccccc4)cc3)nc2s1 (stereo not drawn) | 3.83% (inactive)
19 | CCOC(=O)C1CCC(CN(Cc2ccc(OC)cc2)S(=O)(=O)c2ccc(F)c(C(=O)Nc3cc(C)ccc3C)c2)CC1 (stereo not drawn) | 15.6% (inactive)
20 | COc1cc(C(=S)N2CCOCC2)cc(OC)c1OC(=O)c1cc([N+](=O)[O-])cc([N+](=O)[O-])c1 | -2.9% (inactive)
21 | CC1CCN(c2ccc([N+](=O)[O-])cc2C(N)=O)CC1 | -6.77% (inactive)
22 | COc1ccc(OC)c(CNC(=O)c2c3c(nc4ccccc24)C(=O)N(C2CCCCC2)C3)c1 | 18.9% (inactive)

Row | Structure (SMILES) | activity change, negative = inhibition
23 | Cn1c(=O)c(=O)n(C)c2cc(S(=O)(=O)NCCc3ccccc3)ccc21 | -4.68% (inactive)
24 | N/C(=N\S(=O)(=O)c1ccc(Cl)cc1)N1CCOCC1 | -7.63% (inactive)
25 | N#C/C(=C\c1cccc(F)c1)c1nc(-c2cc3c(ccc4ccccc43)oc2=O)cs1 | -2.97% (inactive)
26 | CCN1CCC(N(Cc2ccc(F)cc2)C(=O)Nc2cc(C)ccc2C)CC1 | -6.08% (inactive)
27 | Cc1ccc2c(cnn2C(=O)CCC(=O)NC2CCCC2)c1 | -47.2% (active)
28 | Cc1ccc(NC(=O)Cn2nnc3sc4c(c3c2=O)CCC(C)C4)cc1 (stereo not drawn) | -17.2% (inactive)
29 | CC(=O)Cn1cnc2c(cnn2-c2ccccc2)c1=O | -39.3% (active)
30 | COc1cccc(CNC(=O)CN2C(=O)CCc3cc(S(=O)(=O)N4CCOCC4)ccc32)c1 | -4.09% (inactive)
31 | CCN(C(=O)CSc1nnc(-c2ccncc2)o1)c1ccccc1 | -3.41% (inactive)
32 | Cc1cccc(N2CCN(C(=O)c3cc4c(=O)oc5ccccc5c4s3)CC2C)c1 (stereo not drawn) | -15.4% (inactive)
33 | CCn1cc(C(=O)NCc2ccccc2)c(=O)c2cc(S(=O)(=O)N3CCCCC3)ccc21 | 1.17% (inactive)
34 | Clc1cc(-c2ccc(/C=N/n3cnnc3)o2)ccc1Br | -8.28% (inactive)
35 | CC1=Nc2cc(C(=O)N3CCC(C)CC3)ccc2Sc2ccc(Cl)cc21 | 5.84% (inactive)
36 | Cc1csc(NC(=O)C2=COCCO2)n1 | -2.15% (inactive)
37 | Nc1nnn(CC(=O)N/N=C/c2ccc(O)cc2)n1 | -2.2% (inactive)
38 | COc1ccccc1-n1c(C)nc2cc(C(=O)NCc3ccc4c(c3)OCO4)ccc21 | -36.2% (active)
39 | CCOc1ccccc1/C=N/NC(=O)CNC(=O)COc1ccccc1 | -1.88% (inactive)
40 | CN(C)CCCn1c(SCCN2C(=O)c3ccccc3C2=O)nc2ccccc2c1=O | -51.8% (active)
41 | O=C(CSc1nnc(SCc2ccc(F)cc2)s1)Nc1ccc(C(=O)O)cc1 | 6.86% (inactive)
42 | CC(=O)Nc1ccc(NC(=O)C2CCCN(S(=O)(=O)c3ccc(Cl)cc3)C2)cc1 (stereo not drawn) | -19.3% (inactive)
43 | CN(C(=O)c1ccc2c(c1)N(Cc1cccc(Cl)c1)C(=O)c1ccccc1S2=O)C1CCCCC1 (stereo not drawn) | 2.7% (inactive)
